Test results as given in PubChem BioAssay (Tox21).
Values joined by “and” are separate entries in the source; they are usually repeats but may differ in a detail not shown here. Identical values can stand only once. Inconclusive results are not listed. Where a call stands in place of a potency, no number is given. Active and inactive are the calls of the source. Calls follow the shape of the dose curve; as a rule, active = well fitted curve in the direction sought with a large enough effect in the repeat runs; inconclusive = weak or mixed curves; inactive = no such curve, though single readings can be large; an effect the other way counts as inactive or inconclusive.

assay: qHTS assay for small molecule disruptors of the mitochondrial membrane potential (AID 720635); conditions: HepG2 mitochondrial membrane potential, Mito-MPS dye ratio; series mostly up to 83.2 µM; also: potency is read from the fitted curve at half-maximal effect
Summary of the method: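 HepG2 cells (2,000/well) attached overnight at 37C, then took compound for 1 hr at 37C, 5% CO2. Mito-MPS dye was added for 30 min; fluorescence was read at 490/535 nm (monomers) and 540/590 nm (aggregates).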

Structure (SMILES)	Potency
CCCCCCCCCCCCCC[N+](C)(C)C	17.6 µM (active) and 13.2 µM (active) and 6.85 µM (active)
COC(=O)Nc1nc2ccc(C(=O)c3ccccc3)cc2[nH]1	2.27 µM (active)
ClCCl	inactive

assay: qHTS assay to test for compound auto fluorescence at 590 nm (red) in HepG2 cells (AID 720674); conditions: HepG2 autofluorescence, red 540/590 nm, 1 h; series mostly up to 91.3 µM; also: potency is read from the fitted curve at half-maximal effect
Summary of the method: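 Intrinsic compound fluorescence in the red window (Ex/Em 540/590 nm) is measured in attached HepG2 cells exposed for 1 hr, DMSO vehicle as baseline, benchmarked to Rose Bengal sodium.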

Structure (SMILES)	Potency	fluorescence, relative to Rose Bengal
CCCCNS(=O)(=O)c1ccc(C)cc1	inactive	–
CCCCCCCCCCCCCC[N+](C)(C)C	inactive	–
O=C(Oc1ccccc1)Oc1ccccc1	inactive	–
OC1CCCc2ccccc21 (configuration not stated)	inactive	–
OC[C@H]1O[C@H](O[C@H]2O[C@H](CO)[C@@H](O)[C@H](O)[C@H]2O)[C@H](O)[C@@H](O)[C@@H]1O	inactive	–
CC(C)CCCCCOC(=O)CCS	inactive	–
CCC(COC(=O)CCS)(COC(=O)CCS)COC(=O)CCS	inactive	–
COC(=O)Nc1nc2ccc(C(=O)c3ccccc3)cc2[nH]1	–	-0.678% [at 18.6 µM] (inactive)
CC(=O)OCC=C(C)C	inactive	–
CCCCCCOC(=O)C(C)CC (configuration not stated)	inactive	–
COC(=O)c1ccccc1C	inactive	–
CN(C)Cc1cc(C(C)(C)C)c(O)c(C(C)(C)C)c1	inactive	–
CC/C=C\CCCCCO	inactive	–
Cc1ccc(N/N=c2\c(=O)cc/c(=N\Nc3ccc(S(=O)(=O)O)cc3)c2=O)c(C)c1	inactive	–
O=C(/C=C/c1ccccc1)OC/C=C/c1ccccc1	inactive	–
CCC(=O)OC(=O)CC	inactive	–
COc1cc(S(=O)(=O)O)c(C)cc1N=Nc1c(O)ccc2cc(S(=O)(=O)O)ccc12	inactive	–
O=[N+]([O-])c1cccc(C(F)(F)F)c1	inactive	–
CCO[Si](OCC)(OCC)OCC	inactive	–

Structure (SMILES)	Potency	fluorescence, relative to Rose Bengal
Cc1ccc(-c2ccccc2)cc1	inactive	–
ClCCl	inactive	–
CN1CCCCC1CCN1c2ccccc2Sc2ccc(S(C)=O)cc21 (configuration not stated)	inactive	–
C[Si](Cl)(c1ccccc1)c1ccccc1	inactive	–
NC(=S)NC(N)=S	inactive	–
O=C(O)[C@H](O)[C@@H](O)[C@H](O[C@@H]1O[C@H](CO)[C@H](O)[C@H](O)[C@H]1O)[C@H](O)CO	–	0.507% [at 18.6 µM] (inactive)
CCCCN(CCCC)CC(O)c1cc(Cl)cc2c1-c1ccc(Cl)cc1/C2=C/c1ccc(Cl)cc1 (configuration not stated)	inactive	–
CCCCCc1ccc(Cl)cc1	inactive	–
C=Cc1cccc(C)c1	inactive	–
CC(C)OC(=O)C(O)(CC(=O)O)CC(=O)O	inactive	–
Clc1nnc(Cl)c2ccccc12	inactive	–
[Cl][Pt-2]([Cl])([Cl])[Cl]	inactive	–
O=S(=O)(O)c1ccc(N=Nc2c(O)ccc3ccccc23)cc1	inactive	–
CCOC(=O)NNc1ccc(N(CC)CC(C)O)nn1 (configuration not stated)	inactive	–
CC(C)(C)C1CCC(=O)CC1	inactive	–
C1CCC(SSC2CCCCC2)CC1	inactive	–
CCN(CC)c1ccc2c(-c3ccc(S(=O)(=O)O)cc3S(=O)(=O)[O-])c3ccc(=[N+](CC)CC)cc-3oc2c1	0.398 µM (active)	–
COc1ccc(NC(=O)CC(C)=O)cc1	inactive	–

assay: qHTS assay to test for compound auto fluorescence at 535 nm (green) in HepG2 cells (AID 720675); conditions: green autofluorescence 485/535 nm, 1 h; series mostly up to 91.3 µM

Structure (SMILES)	Potency	fluorescence, % of fluorescein control
CCCCNS(=O)(=O)c1ccc(C)cc1	inactive	–
CCCCCCCCCCCCCC[N+](C)(C)C	inactive	–
O=C(Oc1ccccc1)Oc1ccccc1	inactive	–
OC1CCCc2ccccc21 (configuration not stated)	inactive	–
OC[C@H]1O[C@H](O[C@H]2O[C@H](CO)[C@@H](O)[C@H](O)[C@H]2O)[C@H](O)[C@@H](O)[C@@H]1O	inactive	–
CC(C)CCCCCOC(=O)CCS	inactive	–
CCC(COC(=O)CCS)(COC(=O)CCS)COC(=O)CCS	inactive	–
COC(=O)Nc1nc2ccc(C(=O)c3ccccc3)cc2[nH]1	–	0.0492% [at 18.6 µM] (inactive)
CC(=O)OCC=C(C)C	inactive	–
CCCCCCOC(=O)C(C)CC (configuration not stated)	inactive	–
COC(=O)c1ccccc1C	inactive	–
CN(C)Cc1cc(C(C)(C)C)c(O)c(C(C)(C)C)c1	inactive	–
CC/C=C\CCCCCO	inactive	–
Cc1ccc(N/N=c2\c(=O)cc/c(=N\Nc3ccc(S(=O)(=O)O)cc3)c2=O)c(C)c1	inactive	–
O=C(/C=C/c1ccccc1)OC/C=C/c1ccccc1	inactive	–
CCC(=O)OC(=O)CC	inactive	–
COc1cc(S(=O)(=O)O)c(C)cc1N=Nc1c(O)ccc2cc(S(=O)(=O)O)ccc12	inactive	–
O=[N+]([O-])c1cccc(C(F)(F)F)c1	inactive	–
CCO[Si](OCC)(OCC)OCC	inactive	–

Structure (SMILES)	Potency	fluorescence, % of fluorescein control
Cc1ccc(-c2ccccc2)cc1	inactive	–
ClCCl	inactive	–
CN1CCCCC1CCN1c2ccccc2Sc2ccc(S(C)=O)cc21 (configuration not stated)	inactive	–
C[Si](Cl)(c1ccccc1)c1ccccc1	inactive	–
NC(=S)NC(N)=S	inactive	–
O=C(O)[C@H](O)[C@@H](O)[C@H](O[C@@H]1O[C@H](CO)[C@H](O)[C@H](O)[C@H]1O)[C@H](O)CO	–	0.0584% [at 18.6 µM] (inactive)
CCCCN(CCCC)CC(O)c1cc(Cl)cc2c1-c1ccc(Cl)cc1/C2=C/c1ccc(Cl)cc1 (configuration not stated)	inactive	–
CCCCCc1ccc(Cl)cc1	inactive	–
C=Cc1cccc(C)c1	inactive	–
CC(C)OC(=O)C(O)(CC(=O)O)CC(=O)O	inactive	–
Clc1nnc(Cl)c2ccccc12	inactive	–
[Cl][Pt-2]([Cl])([Cl])[Cl]	inactive	–
O=S(=O)(O)c1ccc(N=Nc2c(O)ccc3ccccc23)cc1	inactive	–
CCOC(=O)NNc1ccc(N(CC)CC(C)O)nn1 (configuration not stated)	inactive	–
CC(C)(C)C1CCC(=O)CC1	inactive	–
C1CCC(SSC2CCCCC2)CC1	inactive	–
CCN(CC)c1ccc2c(-c3ccc(S(=O)(=O)O)cc3S(=O)(=O)[O-])c3ccc(=[N+](CC)CC)cc-3oc2c1	inactive	–
COc1ccc(NC(=O)CC(C)=O)cc1	inactive	–
